Source: PubChem BioAssay (National Center for Advancing Translational Sciences (NCATS))
Sampled rows, rich in hits. Any-hit rate of the full collection: about 2%.
FUS suppressor: FUS proteinopathy suppression in yeast. S. cerevisiae FUS-expressing, growth rescue, OD600, 24 h. Potency, µM (highest dose often 76.6 µM), hits mostly activators. 390,000 compounds, 0.24% hits. AID 1347120;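 further: plate controls were DMSO vehicle for no effect and reference control for full effect; nearly all actives have a fitted effect of over 55% in size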
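Steps: raffinose overnight preculture; dilution to OD 0.005 in 2% galactose minimal medium; compound addition (concentration series); 24hr at 30C, 99% humidity; absorbance read at 600 nm.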
MBNL1-CUG inh: blocks human MBNL1 binding to CUG repeat RNA; Q9NR56; TR-FRET MBNL1-His/biotin-(CUG)12 binding, 665/545 ratio; Potency, µM (highest dose often 57.5 µM), for the others: at the top dose activity change, negative = inhibition, usual class: inhibitors; 280,000 compounds, 0.036% hits; AID 2675; active means well fitted inhibition curve with a large enough effect in the signal ratio, with a control signal flat, not every such curve was filed as active; inconclusive means small, poorly fitted or top-dose-only effect, or effect the other way, or a change in a side signal; inactive means no such curve, though single readings can be large or run the other way; the % refers to the signal ratio; further: on the % scale 0 is the no-effect control and ±100 the full control effect
Target sequence (Q9NR56 whole entry, looked up): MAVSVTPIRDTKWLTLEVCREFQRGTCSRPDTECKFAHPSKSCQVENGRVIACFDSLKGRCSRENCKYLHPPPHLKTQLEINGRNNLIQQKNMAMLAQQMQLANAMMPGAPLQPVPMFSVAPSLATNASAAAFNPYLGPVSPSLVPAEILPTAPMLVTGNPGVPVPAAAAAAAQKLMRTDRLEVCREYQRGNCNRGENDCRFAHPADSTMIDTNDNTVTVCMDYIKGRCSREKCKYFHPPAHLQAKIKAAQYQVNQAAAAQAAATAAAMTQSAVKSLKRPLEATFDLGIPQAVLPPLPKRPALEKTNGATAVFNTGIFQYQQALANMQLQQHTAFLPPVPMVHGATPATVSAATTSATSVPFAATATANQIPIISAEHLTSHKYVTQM
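Inhibition of protein-RNA binding appears as loss of TR-FRET between terbium anti-His antibody on MBNL1-His and streptavidin-XL665 on biotin-(CUG)12. Activity is normalized to buffer-only and uninhibited-complex controls.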
TDP43 rescue: inhibitors of TDP-43 toxicity in yeast; TDP-43 expressing yeast growth rescue, BacTiter-Glo, 24 h; Potency, µM (titrated, usually from 46.1 µM), for the others: at the highest dose growth rescue (activation), most hits filed as activators; 410,000 compounds, 1.8% hits; AID 652104; further: % of control where 0% means no effect; nearly all actives have a fitted effect of over 50% in size
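Cell-based yeast growth screen: TDP-43 expression induced in galactose, inoculum OD600=0.02 after raffinose pregrowth to mid-log. Read-out BacTiter-Glo luminescence at 24 hr, 30 deg C; inhibition of toxicity seen as signal increase.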
Glioma ERSR ind: induces the endoplasmic reticulum stress response in human glioma cells; U87-MG GRP78 promoter luciferase reporter, 16 h; Potency, µM, inactives show at the top dose activation, hits mostly activators; 420,000 compounds, 0.02% hits; AID 602332; further: series mostly up to about 76 µM; % of control where 0% means no effect; nearly all actives have a fitted effect of over 35% in size
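ERSR induction read as luciferase luminescence (Bright-Glo, 10 min at room temperature) in stably transfected human U87-MG glioma cells exposed to compounds for 16 h, using GRP78 as sensor.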
aSyn rescue: inhibitors of alpha-synuclein toxicity in yeast. Potency, µM (series often up to 46.1 µM), without a hit: at the top dose growth rescue (activation), actives largely listed as activators. Yeast expressing alpha-synuclein, growth rescue, BacTiter-Glo, 24 h. 370,000 compounds, 0.14% hits; further: % of control where 0% means no effect; nearly all actives have a fitted effect of over 65% in size
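Screening used galactose-induced yeast with toxic alpha-synuclein levels, exposed to compound for 24 hr at 30 deg C. Cell growth, read with BacTiter-Glo luminescence, gave the measured signal.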
Abeta rescue: restores growth of yeast expressing A-beta42 peptide; Potency, µM (top dose mostly 46.1 µM), most hits filed as activators; 410,000 compounds, 0.063% hits; AID 1347071; yeast expressing A-beta42, growth rescue, OD600, 48 h; response scale: 0% DMSO, 100% iron-clioquinol control; further: nearly all actives have a fitted effect of over 55% in size
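Growth rescue measured by 600 nm absorbance after 48 h yeast culture at 30 C with compound. Values normalized between DMSO and an equimolar ferric chloride plus clioquinol control.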
Active calls of the source: *; i = inactive; ? = inconclusive; · = no result given; [ ] = dose if it differs, or a comment. Unless noted, the call rests on the fitted dose curve; in most records, active means well fitted curve in the direction sought with a large enough effect; inconclusive means small, poorly fitted or top-dose-only effect, or another doubt; inactive means no such curve, though single readings can be large; an effect the other way counts as inactive or inconclusive. Potency means the concentration at half of the fitted maximal effect.

SMILES | FUS suppressor | MBNL1-CUG inh | TDP43 rescue | Glioma ERSR ind | aSyn rescue | Abeta rescue
CC(C)Cc1nc2cc(NS(=O)(=O)N(C)C)cc(C(=O)N3CCSCC3)c2n1C | · | · | · | 4.1% | · | ·
COc1ccc2c(c1)-c1nc(-n3ncc(C(=O)NCc4cccnc4)c3C3CC3)ncc1CC2 | · | · | · | -4.7% | · | ·
CCn1c2ccccc2c2cc(/C=N/NC(=O)c3ccccc3)ccc21 | ? | 61.9% | 11.2µM* | -5.7% | 5.3% | i
O=c1cc(COc2ccc(Cl)c(Cl)c2)nc2sccn12 | i | · | 7.9% | 4.0% | -1.8% | i
COc1ccc(C(C(=O)N(C)C2CCCC2)N(Cc2ccc(F)cc2)C(=O)c2cc(C)[nH]n2)cc1OC (configuration not stated) | i | · | · | · | · | ·
N#Cc1c(-c2ccccc2)nc(SCC(=O)N(c2ccccc2)c2ccccc2)[nH]c1=O | i | ? | 9.1% | -2.4% | 0.1% | i
CCOc1ccccc1C(=O)NC(C(=O)OCC(=O)Nc1nnc(-c2ccccc2)o1)C(C)C (configuration not stated) | ? | -2.5% | ? | 4.0% | ? | i
CSc1nnc(NC(=O)Cc2coc3cc(C)ccc23)s1 | i | · | 23.2% | -4.7% | · | i
Cc1ccc(N2CCN(C(=O)c3cccc([N+](=O)[O-])c3)CC2)cc1Cl | i | 13.2% | 12.6µM* | -2.3% | 7.4% | ?
Cc1ccc(C2=CC(c3ccccc3)n3ncnc3N2)cc1 (configuration not stated) | i | · | 12.6µM* | -0.5% | 8.4% | i
Cc1cccc2cc(CN(CC3CCCO3)C(=O)c3cccc(F)c3)c(N(C)C)nc12 (configuration not stated) | · | · | · | -3.1% | · | ·
Cc1ccc(-c2cc(-c3nnc(SCC(=O)Nc4nccs4)n3N)[nH]n2)cc1 | i | · | · | · | · | ·
N#Cc1ccc(OCC(=O)NCCCN2CCCC2=O)cc1 | i | · | 10.3% | -1.4% | -4.1% | i
CCOC(=O)c1nc(N2CCN(C(=O)OCC)CC2)c2c3c(sc2n1)CCCC3 | i | 11.0% | -14.2% | -3.2% | 15.8µM* | i
O=C(/C=C/c1cccs1)NC(=S)NNC(=O)c1ccccc1O | i | 17.0% | -31.8% | -4.0% | 11.3% | i
COC(=O)C1CCN(Cc2ccc3c(c2)CN(C(=O)c2cc4cc(F)ccc4[nH]2)CCO3)CC1 | · | · | · | -1.3% | · | ·
O=c1c2c3c(sc2nc(NCCO)n1Cc1ccco1)CCCCC3 | i | 25.0% | -3.6%[0.397 µM] | 6.0% | 8.4% | i
O=C(NCc1ccccn1)c1cnn(-c2nccc(-c3cccs3)n2)c1C1CC1 | · | · | · | 0.5% | · | ·
CC1CCN(c2ccccc2NC(=S)NC(=O)C(C)(C)C)CC1 | i | -6.0% | ? | -1.1% | -2.5% | 12.6µM*
COc1ccc(NC(=O)c2cnn(-c3ccc(F)cc3F)c2C2CCN(C(=O)OC(C)(C)C)CC2)cc1Cl | 12.6µM* | · | 16.4% | 1.4% | · | i
COc1ccc(C(=O)NNC(=S)NC(=O)/C=C/c2cccs2)cc1 | i | 4.7% | ? | -4.6% | 7.08µM* | 8.91µM*
N=c1c2c(ncn1CCN1CCOCC1)Oc1ccc3ccccc3c1C2c1ccccc1 (configuration not stated) | i | 3.1% | -25.9% | -0.4% | · | i
Cc1nc2ccc(S(=O)(=O)NCC(=O)NCc3cccs3)cc2s1 | i | · | · | · | · | ·
CCN(CC)S(=O)(=O)c1ccc(N2CCOCC2)c(NC(=O)c2cc3ccccc3o2)c1 | i | · | 35.5µM* | -5.4% | -6.0% | i
Cc1cccc(C)c1OCCOC(=O)c1n[nH]c2ccccc12 | i | 13.7% | -11.8%[1.82 µM] | 0.7% | 2.4% | ?
SMILES | FUS suppressor | MBNL1-CUG inh | TDP43 rescue | Glioma ERSR ind | aSyn rescue | Abeta rescue
O=C(COC(=O)c1cnccn1)Nc1ccccc1-c1ccccc1 | · | · | 19.0% | -2.0% | 6.1% | i
Cc1[nH]c2ccccc2c1N=Nc1cccc(C(=O)O)c1 | i | ? | 17.8µM* | -4.2% | -59.4% | i
C=CCC[C@@H](Cc1ccc(F)cc1)C(=O)OC[C@H](Cc1c[nH]c2ccccc12)NC(=O)[C@H](CC=C)CC(=O)N(CCO)Cc1ccccc1 | ? | · | 13.3% | -1.0% | -4.8% | i
C=CS(=O)(=O)N(Cc1nnn(Cc2ccccc2)c1Br)[C@@H](CC(C)C)C(=O)OC | i | · | · | · | · | ·
COc1ccc(-c2nc3ccc(Cl)cn3c2Cc2ccccc2)cc1OC | i | · | 23.1% | 2.2% | -0.7% | i
O=C(c1ccc(CS(=O)c2ccccc2Cl)o1)N1CCN(c2cccc(C(F)(F)F)c2)CC1 (configuration not stated) | ? | · | 17.8µM* | -6.6% | · | i
O=C(Nc1nnc(-c2ccco2)o1)c1ccc(Cl)cc1 | i | 1.4% | ? | 3.2% | 11.2µM* | ?
CCSc1nc2ccccc2c(=O)n1CCc1ccc(OC)c(OC)c1 | ? | -5.6% | 17.8µM* | 0.4% | ? | i
Fc1ccc(Br)cc1SCCc1ccncc1 | i | 2.6% | 11.2µM* | -4.8% | -3.8% | i
Cc1ccc(C)c2nc3sc(C(=O)O)cc3cc12 | i | ? | 14.1µM* | 6.0% | -70.7% | i
Cc1ccc(-c2ccc(=O)n(Cc3cccc(Br)c3)n2)cc1 | ? | 0.4% | 3.8% | 0.0% | 22.4µM* | i
O=C(O)c1cc2c(s1)-c1ccccc1OC2 | i | ? | 31.6µM* | 2.9% | -4.1% | i
COc1cc(/C=C/C(=O)OCC(=O)Nc2cc(S(=O)(=O)N3CCCCC3)ccc2C)ccc1O | 25.1µM* | 6.3% | 6.0% | -2.8% | -8.3% | i
C=CCN(c1ccccc1)S(=O)(=O)c1cccc(C(=O)Nc2ccc(N3CCOCC3)cc2)c1 | i | · | 14.1µM* | -3.1% | 0.9% | i
N#Cc1ccc(C(=O)Nc2nc(SCc3ccc(Cl)cc3)n[nH]2)cc1 | i | -2.0% | 0.1% | -5.5% | 0.3% | i
COC(=O)[C@@]1(Cc2ccc(F)cc2)[C@H]2c3cc(C(=O)N(C)C)n(CCF)c3C[C@H]2CN1C(=O)c1ccccc1 | i | · | ? | · | ? | i
O=C(COc1ccc(-c2nnco2)cc1)NC1CCCc2ccccc21 (configuration not stated) | i | 2.5% | 20µM* | -2.3% | 1.3% | i
O=C(c1cn(-c2ccc(Cl)c(Cl)c2)nn1)C1CC1 | i | 1.5% | 8.91µM* | 2.5% | 9.8% | i
CCOC(=O)[C@]12CCCC=C1N(Cc1ccc(OC)cc1)C(=O)[C@@H]2CC(=O)N1CCN(C(=O)c2ccco2)CC1 | i | · | · | · | · | ·
